Inconclusive results are not listed. Activity calls are given as the source filed them.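 How the source made its calls, unless noted: active means GFP response below 50% of the DMSO control; inconclusive means fewer than 70 events counted for a yeast strain; inactive means the rest.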
Legend:
[1] = RPL19A-GFP modulators, yeast TOR pathway, confirmation, cell-based, S. cerevisiae, flow cytometry, cherry picks, mother/daughter gates (AID 2270); settings: S. cerevisiae RPL19A-GFP strain, 3 h, at 10 µM, stronger effect = lower value, 100 = same GFP as DMSO wells
[2] = LAP4-GFP expression modulators in yeast, confirmation, cell-based, cherry picks, flow cytometry, mother/daughter gates (AID 2271;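 active means GFP response above 150% of the DMSO control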;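 further: ratio of sample to DMSO plate mean so 100% equals DMSO level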); settings: S. cerevisiae LAP4-GFP strain, 3 h, at 10 µM, stronger effect = higher value
[3] = modulators of CIT2-GFP expression in yeast, confirmation, S. cerevisiae, GFP fusion, cherry picks, mother/daughter gates (AID 2274;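 active means GFP response above 150% of the DMSO level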); settings: S. cerevisiae CIT2-GFP strain, flow cytometry, 3 h, at 10 µM, stronger effect = higher value
[4] = yeast TOR pathway RPL19A-GFP modulators, primary screen, cell-based, S. cerevisiae, multiplex flow cytometry (AID 1862; in the data active means percent of DMSO control GFP below about 86%;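 further: lower values mimic rapamycin by blocking the RPL19A rise seen in DMSO cells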); settings: S. cerevisiae RPL19A-GFP strain, flow cytometry fluorescence, 3 h; at 10 µM; stronger effect = lower value
[5] = modulators of CIT2-GFP expression in yeast, primary screen, S. cerevisiae, GFP fusion, multiplex flow cytometry (AID 1870;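 active means percent response above a set limit, the screen-wide mean plus 3 SD, cut at about 130% in these data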;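 further: barcoded CIT2-GFP strain pooled with four other GFP strains with rapamycin as positive control; median GFP fluorescence per well over plate mean of DMSO wells so 100% = DMSO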); settings: 3 h, at 10 µM, stronger effect = higher value
[6] = modulators of LAP4-GFP expression in yeast, primary screen, S. cerevisiae, multiplex flow cytometry (AID 1873;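 active means GFP signal, as percent of the solvent control, above the screen mean plus 3 SD, about 149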); settings: 3 h, at 10 µM, stronger effect = higher value
[7] = inhibitors of CD8+ T cell-vesicle binding, pilot screen, LFA-1/ICAM-1 modulator project, MLPCN validation set, flow cytometry (AID 2523); settings: 2C mouse CD8+ T cells, at 7 µM, stronger effect = lower value; double positive events: measured here: CD8+/vesicle+ event percentage
[8] = molecular target: Integrin beta-1 (Homo sapiens) + Integrin alpha-4 (Homo sapiens) (UniProt P13612+P05556); test: inhibition of HUTS-21 binding to VLA-4, pilot screen, VLA-4 allosteric modulator project, U937 cells, HUTS-21 mAb, flow cytometry, validation set (AID 2674;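 active means inhibition above 50%, about 3 SD of the validation set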;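 further: antibody binding induced by the VLA-4 ligand LDV present at three times its Kd; 0% = LDV ligand with antibody and no compound and 100% = antibody without LDV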); settings: HUTS-21 LIBS mAb binding, at 6.7 µM, stronger effect = higher value
[9] = superoxide lowering in aged yeast cells, pilot screen, validation compound set (AID 2706;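 active means superoxide response below 65% of plate, a cut near 3 SD across the whole screen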;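 further: yeast exposed to compound for one week at 30 degrees C before staining; 100% = mean of all compound wells on the same plate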); settings: S. cerevisiae aging, superoxide DHE fluorescence; at 10 µM; stronger effect = lower value
[10] = molecular target: Beta-adrenergic receptor kinase 1 (Homo sapiens) (UniProt P25098); test: GRK2 binders displacing RNA aptamer, biochemical, validation, human GRK2, bead flow cytometry (AID 488806;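 active means aptamer binding inhibition above 30%, about 3 SD of noise from non-fluorescent compounds; inactive means inhibition at or below 30%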); settings: bead-bound GRK2, FAM-aptamer displacement, at 10 µM, stronger effect = higher value
[11] = molecular target: Beta-2 adrenergic receptor (Homo sapiens) (UniProt P07550); test: beta2AR agonists driving receptor internalization, pilot screen, cell-based, FAP fluorogen, flow cytometry, validation set (AID 504459;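 active means percent response above 42, roughly 3 SD of non-fluorescent test compounds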;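 further: agonist-driven loss of surface beta2AR via internalization measured by FAP dye flow cytometry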); settings: Am2.2-beta2AR cells, FAP surface receptor flow cytometry; at 10 µM; stronger effect = higher value
[12] = molecular target: AP-2 complex subunit beta (Homo sapiens) (UniProt P63010); test: inhibitors of arrestin peptide binding to AP2, pilot screen, biochemical, validation set, GST-AP2 beads, flow cytometry (AID 504541;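 active means inhibition above 54%, about 3 SD of non-fluorescent compounds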;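 further: AP2 carries R879A mutation and is captured from E. coli lysate; bead-bound FITC arrestin peptide fluorescence measuring arrestin peptide binding to AP2; 0% = DMSO wells and 100% = excess unlabeled arrestin peptide control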); settings: FITC arrestin peptide, at 10 µM, stronger effect = higher value
[13] = yeast V-ATPase proton transport modulators, S. cerevisiae, pHLuorin, HTS validation (AID 504600; in the data active means response above about 15%;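 further: plate controls were DMSO for no effect and reference compound for full effect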); settings: S. cerevisiae pHLuorin cytosolic pH, at 10 µM, stronger effect = higher value
[14] = test system: anti-desmoglein-3 scFv antibody binding to human DSG3; test: inhibitors of anti-DSG3 scFv binding to DSG3, pilot screen, biochemical, validation compound set, bead-based, flow cytometry (AID 588368;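 active means binding below the plate cutoff, the plate median minus 3 SD, with a reading above zero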;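 further: signal is the median channel fluorescence of bead-bound GFP antibody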); settings: Protein G beads, DSG3-Fc, scFv-GFP binding, at 10 µM, stronger effect = lower value
[15] = test system: Botulinum neurotoxin type F light chain protease (Clostridium botulinum); test: Botulinum neurotoxin type F light chain protease inhibition, multiplex microsphere flow cytometry, validation set (AID 588459; call rule not given here); settings: multiplex microsphere protease substrate cleavage assay, at 10 µM, stronger effect = higher value
[16] = molecular target: Botulinum neurotoxin type A (Clostridium botulinum) (UniProt P0DPI0); test: BoNT/A light chain protease inhibitors, biochemical, multiplex microsphere flow cytometry, validation set (AID 588460; call rule not given here); settings: at 10 µM, stronger effect = higher value
[17] = molecular target: Lethal factor (Bacillus anthracis) (UniProt P15917); test: Lethal factor protease inhibitors, Bacillus anthracis, multiplex microsphere cleavage assay, validation set (AID 588461; call rule not given here); settings: flow cytometry, at 10 µM, stronger effect = higher value
[18] = inhibitors of fungal efflux pumps CDR1, CDR2, MDR1, pilot screen, validation compound set, multiplex, phenotypic (AID 588506;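 active means efflux inhibition above 0.42, the validation set average plus 4 SD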;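 further: Nile Red retained in cells so higher fluorescence means more efflux inhibition; 0 = negative control wells and 1 = enniatin B 25 µM full block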); settings: S. cerevisiae pump-expressing triplex, Nile Red efflux flow cytometry; at 10 µM; stronger effect = higher value
[19] = molecular target: ATP-binding cassette sub-family B member 6 (Homo sapiens) (UniProt Q9NP58); test: ABCB6 transporter inhibitors, pilot screen, K562-ABCB6 cells, flow cytometry, validation set (AID 588550;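 active means inhibition above the screen-wide mean plus 3 SD, about 51%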;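 further: 0% = DMSO wells and 100% = benzethonium chloride 70 µM positive control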); settings: K562-ABCB6 porphyrin accumulation, 1 h, at 10 µM, stronger effect = higher value
[20] = promoters of myeloid differentiation in arrested cells, primary screen, cell-based, GFP/MAC1 double positive, flow cytometry, validation set (AID 588685;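 active means differentiation response of at least 50%, scaled between solvent and reference control, from cells with both markers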;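 further: compound exposure lasts four days before antibody staining and flow analysis; 0% = DMSO wells and 100% = 5 µM fulvestrant positive control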); settings: ER-HoxA9 marrow cells, stronger effect = higher value
[21] = measured here: daughter cell gate
[22] = measured here: mother cell gate
[23] = measured here: daughter cell gate response
[24] = measured here: mother cell gate response

Q: With `Nc1ccc2ccc3cccc[n+]3c2c1` as the molecule, how does the GFP response vs DMSO [1] read?
A: 111% (inactive)

Q: What about the GFP response vs DMSO [1, 21] of the same molecule?
A: 110%

Q: And the GFP response vs DMSO [1, 22]?
A: 110%

Q: What about the GFP response relative to DMSO [2] of the same molecule?
A: 181% (active)

Q: What about the GFP response relative to DMSO [2, 23] of the same molecule?
A: 185%

Q: And the GFP response relative to DMSO [2, 24]?
A: 178%

Q: And the GFP response, % of DMSO [3]?
A: 199% (active)

Q: What about the GFP response, % of DMSO [3, 21] of the same molecule?
A: 204%

Q: And the GFP response, % of DMSO [3, 22]?
A: 196%

Q: For `Cc1ccc(N2C(=O)NC(=O)/C(=C\c3cn(CC(=O)O)c4ccccc34)C2=O)cc1`, which GFP response vs DMSO [1] is on record?
A: 100% (inactive)

Q: What about the GFP response vs DMSO [1, 21] of the same molecule?
A: 100%

Q: What about the GFP response vs DMSO [1, 22] of the same molecule?
A: 101%

Q: What about the GFP response relative to DMSO [2] of the same molecule?
A: 102% (inactive)

Q: What about the GFP response relative to DMSO [2, 23] of the same molecule?
A: 102%

Q: What about the GFP response relative to DMSO [2, 24] of the same molecule?
A: 104%

Q: And the GFP response, % of DMSO [3]?
A: 96.5% (inactive)

Q: What about the GFP response, % of DMSO [3, 21] of the same molecule?
A: 94.8%

Q: And the GFP response, % of DMSO [3, 22]?
A: 96.6%

Q: Which results are given for `N#CC(C#N)=NNc1ccc(-n2ccc(C(F)(F)F)n2)cc1`?
A: GFP response vs DMSO [1]: 98% (inactive); GFP response vs DMSO [1, 21]: 97.6%; GFP response vs DMSO [1, 22]: 96.9%; GFP response relative to DMSO ([2]; 100 means same as DMSO control): 111% (inactive); GFP response relative to DMSO ([2]; measured here: daughter cell gate response, 100 means same as DMSO control): 104%; GFP response relative to DMSO ([2]; measured here: mother cell gate response, 100 means same as DMSO control): 111%; GFP response, % of DMSO [3]: 97.2% (inactive); GFP response, % of DMSO [3, 21]: 97.6%; GFP response, % of DMSO [3, 22]: 97.1%

Q: With `N#CC(C#N)=Cc1ccc(N2CCCC2)cc1` as the molecule, how does the GFP response vs DMSO [1] read?
A: 105% (inactive)

Q: What about the GFP response vs DMSO [1, 21] of the same molecule?
A: 102%

Q: What about the GFP response vs DMSO [1, 22] of the same molecule?
A: 107%

Q: What about the GFP response relative to DMSO [2] of the same molecule?
A: 111% (inactive)

Q: What about the GFP response relative to DMSO [2, 23] of the same molecule?
A: 109%

Q: And the GFP response relative to DMSO [2, 24]?
A: 112%

Q: And the GFP response, % of DMSO [3]?
A: 105% (inactive)

Q: And the GFP response, % of DMSO [3, 21]?
A: 106%

Q: And the GFP response, % of DMSO [3, 22]?
A: 104%

Q: Which results are given for `O=C1/C(=C\c2ccc(Cl)c(Cl)c2)N2CCC1CC2`?
A: GFP response vs DMSO [1]: 102% (inactive); GFP response vs DMSO [1, 21]: 101%; GFP response vs DMSO [1, 22]: 99.1%; GFP response relative to DMSO [2]: 124% (inactive); GFP response relative to DMSO [2, 23]: 119%; GFP response relative to DMSO [2, 24]: 130%; GFP response, % of DMSO [3]: 100% (inactive); GFP response, % of DMSO [3, 21]: 101%; GFP response, % of DMSO [3, 22]: 96.8%

Q: For `Nc1ccc(N=Nc2ccccc2)cc1`, which GFP response vs DMSO [1] is on record?
A: 98.4% (inactive)

Q: And the GFP response vs DMSO [1, 21]?
A: 98.4%

Q: What about the GFP response vs DMSO [1, 22] of the same molecule?
A: 96.2%

Q: And the GFP response relative to DMSO [2]?
A: 110% (inactive)

Q: What about the GFP response relative to DMSO [2, 23] of the same molecule?
A: 106%

Q: What about the GFP response relative to DMSO [2, 24] of the same molecule?
A: 111%

Q: And the GFP response, % of DMSO [3]?
A: 100% (inactive)

Q: And the GFP response, % of DMSO [3, 21]?
A: 93.8%

Q: And the GFP response, % of DMSO [3, 22]?
A: 99.3%

Q: Which results are given for `CN1C(=O)C(=Cc2ccc(Sc3ccccc3)o2)C(=O)N(C)C1=S`?
A: GFP response vs DMSO [1]: 98.2% (inactive); GFP response vs DMSO [1, 21]: 94.4%; GFP response vs DMSO [1, 22]: 91.3%; GFP response relative to DMSO [2]: 126% (inactive); GFP response relative to DMSO [2, 23]: 114%; GFP response relative to DMSO [2, 24]: 130%; GFP response, % of DMSO [3]: 99.3% (inactive); GFP response, % of DMSO [3, 21]: 117%; GFP response, % of DMSO [3, 22]: 84%

Q: What does the source list for `CCNC(=O)[C@H]1O[C@@H](n2cnc3c(N)ncnc32)[C@H](O)[C@@H]1O`?
A: percent of DMSO control GFP [4]: 97% (inactive); percent response of DMSO control [5]: 104% (inactive); GFP response vs DMSO [6]: 88.6% (inactive); double positive events [7]: 48.3%; inhibition [8]: 15.2% (inactive); superoxide response (% of plate) [9]: 111% (inactive); aptamer binding inhibition [10]: 66% (active); response [11]: 0.15% (inactive); inhibition [12]: 3.14% (inactive); response [13]: 0.72% (inactive); binding (% of control) [14]: 107% (inactive); inhibition [15]: -4.2% (inactive); inhibition [16]: 0% (inactive); inhibition [17]: 2.8% (inactive); efflux inhibition (fraction of control) [18]: 0.37 (inactive); inhibition [19]: 11% (inactive); differentiation response [20]: 5.73% (inactive)

From PubChem BioAssay
